Screens as filed in PubChem.
UHRF1 MBD2 ctr: human UHRF1 methylated DNA binding inhibitors. Q96T88. UHRF1 binding to methylated oligo, TR-FRET. inhibition, % at 4.4 µM. 0.75% of 370,000 active. AID 687016; in the data active = inhibition above about 21%;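 also: UHRF1 SRA domain binding a hemimethylated CpG hairpin DNA probe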
MBD2 inh: inhibitors of human MBD2 binding to methylated oligonucleotide. Q9UBB5. TR-FRET. inhibition, % at 4.4 µM. 0.31% of 370,000 active; in the data active = inhibition above about 13%
PLC-gamma1 inh: inhibitors of human phospholipase C gamma1; P19174; purified PLC-gamma1, fluorogenic substrate, fluorescence; inhibition, % at 12.2 µM; 0.84% of 370,000 active; AID 720700
Target sequence (P19174 whole entry, looked up): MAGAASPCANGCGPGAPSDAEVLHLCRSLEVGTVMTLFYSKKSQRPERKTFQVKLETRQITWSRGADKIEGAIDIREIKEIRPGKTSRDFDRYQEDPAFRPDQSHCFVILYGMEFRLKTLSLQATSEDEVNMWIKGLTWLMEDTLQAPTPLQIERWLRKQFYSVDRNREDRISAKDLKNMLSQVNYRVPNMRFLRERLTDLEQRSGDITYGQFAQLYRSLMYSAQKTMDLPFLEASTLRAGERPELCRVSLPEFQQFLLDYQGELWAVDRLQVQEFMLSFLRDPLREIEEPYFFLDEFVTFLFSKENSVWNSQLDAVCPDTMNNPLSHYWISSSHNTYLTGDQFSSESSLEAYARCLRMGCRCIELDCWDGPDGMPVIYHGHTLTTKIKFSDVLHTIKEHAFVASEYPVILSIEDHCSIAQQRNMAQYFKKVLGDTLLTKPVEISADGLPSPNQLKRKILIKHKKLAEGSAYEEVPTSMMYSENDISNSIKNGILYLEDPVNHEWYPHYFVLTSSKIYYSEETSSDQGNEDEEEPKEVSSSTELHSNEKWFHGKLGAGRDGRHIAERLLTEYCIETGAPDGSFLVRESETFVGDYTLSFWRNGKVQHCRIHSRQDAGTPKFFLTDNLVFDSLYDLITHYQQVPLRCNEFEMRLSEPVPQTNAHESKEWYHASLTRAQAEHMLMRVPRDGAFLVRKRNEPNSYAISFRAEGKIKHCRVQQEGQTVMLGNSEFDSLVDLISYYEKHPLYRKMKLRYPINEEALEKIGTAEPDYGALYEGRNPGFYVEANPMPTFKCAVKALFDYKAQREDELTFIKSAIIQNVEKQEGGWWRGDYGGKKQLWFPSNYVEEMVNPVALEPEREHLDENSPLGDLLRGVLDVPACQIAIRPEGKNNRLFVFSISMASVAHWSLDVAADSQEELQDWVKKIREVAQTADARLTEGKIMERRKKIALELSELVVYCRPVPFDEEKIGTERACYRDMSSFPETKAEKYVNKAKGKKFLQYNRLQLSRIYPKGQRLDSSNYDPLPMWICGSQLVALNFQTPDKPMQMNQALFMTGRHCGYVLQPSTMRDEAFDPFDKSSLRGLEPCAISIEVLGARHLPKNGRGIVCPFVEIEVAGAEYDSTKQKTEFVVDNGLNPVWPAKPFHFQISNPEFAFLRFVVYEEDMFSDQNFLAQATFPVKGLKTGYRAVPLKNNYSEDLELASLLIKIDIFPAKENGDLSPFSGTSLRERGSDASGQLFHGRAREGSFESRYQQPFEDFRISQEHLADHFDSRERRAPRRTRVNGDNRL
PLC-beta3 inh: PLC-beta3 (human) inhibition, primary screen; Q01970; Purified PLC-beta3, fluorogenic substrate, fluorescence; inhibition, % at 12.2 µM; 0.18% of 370,000 active; in the data active = inhibition above about 11%
LEDGF integ inh: blocks HIV-1 LEDGF/p75-dependent DNA integration; AID 743269; 0.64% of 370,000 active; TR-FRET IN-LEDGF/p75 DNA integration, Eu/Cy5; inhibition, % at 3.7 µM;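 active = inhibition above the screen-wide mean plus 3 SD, cut at about 13% in these data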;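 also: signal is the Cy5 over europium emission ratio at 671 and 618 nm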
PLCg1 ctr: counter-screen for PLC-beta3 inhibitors: inhibitors of human PLC-gamma1; shares compounds with PLC-gamma1 inh; purified PLC-gamma1, fluorogenic substrate, fluorescence; inhibition, % at 12.3 µM; 3.1% of 3,300 active
PLCbeta3 conf: human PLC-beta3 inhibition, confirmation. shares compounds with PLC-gamma1 inh. purified PLC-beta3, fluorogenic substrate fluorescence. inhibition, % at 12.3 µM. 1% of 3,300 active. AID 743261; in the data active = inhibition above about 11%
A number is an active result; . = inactive; / = no result shown. Rows were chosen to be rich in hits. Some 2.4% of all compounds tested hit in one or more screens of this group. Rule as the data show it, unless noted: active = inhibition above about 9.5%; inactive = the rest.

SMILES | UHRF1 MBD2 ctr | MBD2 inh | PLC-gamma1 inh | PLC-beta3 inh | LEDGF integ inh | PLCg1 ctr | PLCbeta3 conf
COCCn1c(C)cc(C(=O)COC(=O)c2ccc(Br)o2)c1C | . | . | 10.2 | . | . | . | .
CCCn1c(N)c(N(CCOC)C(=O)c2ccc([N+](=O)[O-])c(C)c2)c(=O)[nH]c1=O | . | . | 9.6 | . | . | . | .
Nc1nc(=O)n([C@@H]2CS[C@H](CO)O2)cc1F | . | . | 14 | 14 | . | . | .
COc1ccccc1-c1csc(C(NC(C)=O)c2cccc(F)c2)n1 (stereo not drawn) | . | . | . | . | . | / | /
O=C(O)c1cc2c(cc1Cl)N1CCCCCC1=NS2(=O)=O | . | . | 19 | . | . | . | .
COc1ccc(C[C@H]2CN3C(=NC[C@@H]3Cc3ccc(O)cc3)N2CCNC(=O)c2ccc(C)c(Br)c2)cc1 | . | . | . | . | . | / | /
CN[C@H]1C[C@H]2c3[nH]c4cccc(-c5ccc6c(c5)OCO6)c4c3CCN2C[C@H]1[C@H](C)O | . | . | . | . | . | / | /
COc1ccc(S[C@]2(C(=O)N(C)C)CC(=O)N(S(=O)(=O)c3ccc(F)cc3)[C@@H]2c2ccc(OC)cc2)cc1 | . | . | . | . | . | / | /
COc1cc(-c2nnc(SCC(=O)NN=Cc3c[nH]c4ccccc34)n2-c2ccccc2)cc(OC)c1OC | . | . | . | . | . | / | /
Cc1c(C(=O)N2CC3(CC(c4cccc(NC(=O)[C@H]5CCC(=O)N5)c4)=NO3)C[C@@H]2C(N)=O)cc([N+](=O)[O-])cc1[N+](=O)[O-] (stereo partly drawn) | . | . | . | . | . | / | /
O=C(Nc1ccccc1)c1ccc(S(=O)(=O)NCc2ccco2)cc1 | . | . | 13 | . | . | . | .
O=C(N=c1ccn(-c2nc3ccccc3nc2NS(=O)(=O)c2ccccc2)cc1)c1cccs1 | . | . | . | . | . | / | /
O=C(O)CC(C(=O)Nc1cccc(C(F)(F)F)c1)C1CCCO1 (stereo not drawn) | . | . | 15.6 | . | . | . | .
CC(C)CC(COCc1cccc(C(F)(F)F)c1)N1CCN(C(=O)c2cccc(C(F)(F)F)c2)CCC1=O (stereo not drawn) | . | . | 9.6 | . | . | . | .
CCn1c(COc2ccc(Cl)cc2)nnc1SCc1ccc(C#N)cc1 | . | . | . | . | . | / | /
CC(=O)NC(Cc1c[nH]c2ccccc12)C(=O)OCC(=O)N1CCN(S(=O)(=O)c2ccc(Cl)cc2)CC1 (stereo not drawn) | . | . | . | . | . | / | /
O=C(Nc1nc(Cc2ccccc2)c(-c2ccccc2)n1Cc1ccccc1)c1ccccc1 | . | . | . | . | . | / | /
C=CC[C@H](CC(=O)N(CCO)Cc1ccccc1)C(=O)N[C@@H](C)COC(=O)[C@H](CC=C)CC(=O)OC(C)(C)C | . | . | . | . | . | / | /
CCCN1CCC(C(=O)NC(c2ccc(Cl)cc2)c2ccsc2)CC1 (stereo not drawn) | . | . | 9.7 | . | . | . | .
O=C1COc2ccc(C(=O)COC(=O)CCCOc3ccccc3)cc2N1 | . | . | . | 11 | . | . | .
Cc1c(C(=O)O)cccc1-c1ccc(C=O)o1 | . | . | 11.1 | . | . | . | .
C/C(=N\NC(=O)c1cccc(F)c1)c1ccc(NC(=O)Cc2ccccc2)cc1 | . | . | . | . | . | / | /
CN(C)CCN1C(=O)C(=O)/C(=C(/O)c2ccc(S(=O)(=O)N3CCOCC3)cc2)C1c1ccc(Br)cc1 (stereo not drawn) | . | . | 11 | . | . | . | .
CC1(C)N([O-])C(c2ccccc2)=C[N+](=O)C1(C)C | . | . | 10 | . | . | . | .
CCSc1nnc(NC(=O)c2ccccc2)s1 | . | . | . | . | . | / | /
SMILES | UHRF1 MBD2 ctr | MBD2 inh | PLC-gamma1 inh | PLC-beta3 inh | LEDGF integ inh | PLCg1 ctr | PLCbeta3 conf
O=C(NC(=S)Nc1ccc(S(=O)(=O)Nc2nccs2)cc1)c1ccc(F)c(F)c1 | . | . | 14.1 | . | . | . | .
CCc1ccccc1NC(=O)CN1CCN(C(=O)CCC(=O)N2CCC(c3ccccc3)=N2)CC1 | . | . | 13.4 | . | . | . | .
COc1ccc([C@H]2CC(=O)C=C(/C=C/c3ccccc3)C2)cc1OC | . | . | 11 | 16 | . | . | .
CCCCNCCCOc1cc(Cl)ccc1Cl | . | . | . | 11 | . | . | .
O=C(CSc1nc2[nH]c(=O)cc(O)c2s1)Nc1nccs1 | . | . | . | . | . | / | /
COC(=O)c1sccc1S(=O)(=O)Nc1ccc(S(N)(=O)=O)cc1 | . | . | . | . | . | / | /
CCn1cc(C(=O)O)c(=O)c2ccc(C)nc21 | . | . | 10 | . | . | . | .
COc1ccc(Br)cc1S(=O)(=O)N1CC(C)OC(C)C1 (stereo not drawn) | . | . | . | 11 | . | . | .
Cc1cc(OCc2nc(N)nc(N)c2-c2ccc(Cl)c(Cl)c2)ccc1[N+](=O)[O-] | . | . | 12.6 | . | . | . | .
c1ccc(Oc2cc(-n3cncn3)ncn2)cc1 | . | . | . | . | . | / | /
CN(C)C(=O)CSc1nnc(CCN)o1 | . | . | 13 | . | . | . | .
C[N+](C)(C)CCOC(N)=O | . | . | 11 | . | . | . | .
O=C1CC(c2ccc(Cl)cc2)c2c(O)cc(O)cc2O1 (stereo not drawn) | . | . | 10 | . | . | . | .
Cc1ccccc1NC(=O)c1cccc(C(=O)Nc2ccccc2C)c1 | . | . | 12 | . | . | . | .
CCCCCCCCN1C(=O)[C@@H](CC(=O)NCc2ccc(C)o2)C[C@@]2(C(=O)OC)C1=C[C@H](COCc1ccccc1)O[C@@H]2C | . | . | . | . | . | / | /
Cn1c(=O)c2c(nc(N3CCc4ccccc4C3)n2Cc2ccccc2F)n(C)c1=O | . | . | . | . | . | / | /
O=C(CSc1nc2c(c(C(F)(F)F)n1)CCc1ccccc1-2)NCc1ccc(F)cc1 | . | . | 13.2 | 12.9 | . | . | .
N#CCC[C@@H]1CC[C@]2(CCCN(C(=O)c3ccco3)C2)O1 | . | . | . | . | . | / | /
N#Cc1ccc(OC[C@@H](O)CN2CCC(C(O)(c3ccccc3)c3ccccc3)CC2)cc1F | . | . | . | . | . | / | /
COc1ccc(-n2c(SCc3nc4ccccc4[nH]3)nc3ccccc3c2=O)cc1 | . | . | . | . | . | / | /
C=C(C)C#CCNCc1ccccc1 | . | . | . | . | . | / | /
CC(C)=CCN1CCN(Cc2cc(CC(C)C)n[nH]2)CC1CCO (stereo not drawn) | . | . | 9.6 | . | . | . | .
C[C@H](O)[C@@H]1CN2CCc3c([nH]c4cccc(-c5ccccc5)c34)[C@@H]2C[C@@H]1N(C)C(=O)Nc1ccccc1 | . | . | . | . | . | / | /
COC(CNC(=O)[C@H](Cc1ccccc1)NC1(C(=O)NC2CCCCC2)CCCC1)OC | . | . | 9.8 | . | . | . | .
O=C(CSc1nnc(-c2ccc(Cl)cc2Cl)n1C1CCCCC1)N1CCCC1 | . | . | 11 | . | . | . | .
Cc1ccc(-n2c(-c3ccccc3)cc(/C=N/NC(=O)CC#N)c2-c2ccccc2)cc1 | . | . | . | . | . | / | /
CC(=NNC(=O)CSc1nnc(-c2ccc(C(C)(C)C)cc2)n1-c1ccccc1)c1cccc2ccccc12 | . | . | . | . | . | / | /
CC(C)(C)N(NC(=O)Nc1cccc(F)c1)C(=O)c1ccccc1Cl | . | . | . | . | . | / | /
CCCCCCCC(=O)Nc1ccc(S(=O)(=O)Nc2nccs2)cc1 | . | . | 26.5 | . | . | . | .
COc1ccc(S(=O)(=O)N2CCC(C(=O)NCCN3CCOCC3)CC2)cc1 | . | . | 12 | . | . | . | .
